# PolyA inhibitor = blocks polyadenylation in yeast reporter cells. S. cerevisiae SKY197-pL101 polyadenylation reporter, beta-gal luminescence; efflux-impaired pdr1/pdr3 knockout yeast; score 100 = 6 SD above DMSO. activity score, % at 12 µM. actives 0.02% (n = 300,000);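 active means lowest replicate activity score at least 50, where 100 means six control SD above control mean; inconclusive means lowest score under 50 but half or more replicates reach 50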;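 further: yeast exposed to compound for 9 h at 30 °C; higher score means more reporter readthrough which indicates perturbed polyadenylation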
# SKKanGAS inh = SKKanGAS growth inhibition | S. pyogenes SKKanGAS, kanamycin growth, BacTiter-Glo, 6 h | inhibition, % at 7.5 µM | actives 1.3% (n = 300,000);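 active means mean replicate score, as percent of positive control median, at least 50; inconclusive means mean below 50 but one replicate at or above 50; inactive means mean and every replicate below 50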;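 further: strain carries kanamycin resistance gene driven by streptokinase promoter and grows in 40 µg/ml kanamycin; loss of luminescence reflects streptokinase promoter inhibition or plain growth inhibition; 0% = median of DMSO wells and 100% = positive control at its reference dose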
# CR mimetic SO = yeast age-related superoxide inhibition as caloric restriction mimetic; superoxide response (% of plate mean), % at 10 µM; AID 2690; S. cerevisiae aged cells, superoxide DHE fluorescence; stronger effect = lower value; actives 0.18% (n = 330,000);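 active means superoxide response under a set limit, about three screen SD below normal, cut at about 65% in these data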;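 further: yeast aged for seven days with compound at 30 °C before DHE staining; 100% = average MFI of all compound-treated wells on the plate with controls excluded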
# Platelet DG rel = modulates dense granule release in human platelets; human platelet-rich plasma, SFLLRN dense granule ATP release, luminescence; inhibition, %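 (compounds screened at 7.5 µM in platelet-rich plasma)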; actives 0.22% (n = 300,000); AID 1663;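 active means mean replicate score, as percent of positive control, at or above 50; inconclusive means mean below 50 but at least one replicate at or above 50; inactive means mean and every replicate below 50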
# Calb FLC = affects C. albicans growth with fluconazole. C. albicans CaCi-2 (fluconazole-resistant clinical isolate) + fluconazole, Alamar Blue growth, 48 h. growth inhibition, % (test concentration not listed). actives 0.57% (n = 300,000). AID 1979;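 active means growth inhibition above about 58% in most replicates, limit read from the data, passing the limit was not always enough; inconclusive means exactly half the replicates above a set limit; inactive means most replicates below a set limit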;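 further: all wells also contain fluconazole at 8 µg/ml as a sub-toxic cotreatment; 0% = median of DMSO wells and 100% = median of geldanamycin control wells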
# An asterisk follows results filed as active; ? = inconclusive; · = not tested or not shown. Hits are enriched below; roughly 2% of the tested compounds scored in any of these assays.
SMILES,PolyA inhibitor,SKKanGAS inh,CR mimetic SO,Platelet DG rel,Calb FLC
C/C(=N\NC(=O)c1cc(Br)ccc1O)c1cccc(NC(=O)c2ccccc2F)c1,16,63*,94,27,10
CC(=O)NN(O)C1N(C)C(=O)N(Cc2ccccc2)C1(C)C (stereo unspecified),20,2,97,-4,-8
CCOc1ccc(-n2c(-c3ccccc3)c[n+]3c2CCCCC3)cc1,23,5,98,0,87*
CCC(C)OC(=O)C1=C(C)OC23OC(N)=C(C#N)C12C(=O)c1ccccc13 (stereo unspecified),9,-4,99,50*,?
O=C(/C=C/c1ccc(O)c(O)c1)c1ccccc1O,4,-5,106,70*,-11
COc1ccc(OC)c(/C=C/C(=O)NC2=NCCS2)c1,-13,-5,103,7,-12
CCOC(=O)c1[nH]cnc1C(=O)Nc1cccc(Cl)c1,-17,12,94,6,-10
C(=N\Nc1nc2ccccc2[nH]1)/c1c[nH]c2ccccc12,2,64*,96,0,2
COc1ccccc1NC(=O)C(=O)Nc1ccc2c(c1)N(C(=O)C1CC1)CCC2,-6,1,·,6,-10
COc1ccc(N2C(=O)CC(Sc3ccccc3C(=O)O)C2=O)c([N+](=O)[O-])c1 (stereo unspecified),-18,2,104,4,3
O=C(Nc1nnc(-c2cccs2)o1)c1cccc(F)c1,11,85*,99,-2,87*
COC(=O)c1c(NC(=O)c2ccccc2)sc(C(=O)c2ccccc2)c1C,-14,73*,98,-2,?
O=C(CNC(=O)c1ccco1)OCC(=O)c1ccc(Cl)cc1,6,-23,99,-4,-5
CC1CCN(C(=O)c2ccc(N3CCOCC3)c([N+](=O)[O-])c2)CC1,·,·,106,·,·
CCOc1ccc(NC(=S)N=Nc2c(O)[nH]c3ccccc23)cc1,3,101*,93,-1,-12
CCn1c(NC(=O)/C=C/c2ccc(F)cc2)nc2ccccc21,-20,62*,114,-14,-26
O=C(N/N=C/c1cccc(C(F)(F)F)c1)c1ccc(O)cc1,8,?,63*,1,-6
Cn1cc(Br)c(C(=O)Nc2ncc(Br)s2)n1,6,-3,103,1,-17
COc1ccc(-c2c[n+](CC(=O)OC3CC(C)CCC3C(C)C)c3n2CCC3)cc1 (stereo unspecified),16,-2,95,1,88*
Cc1cccc(N2CCN(CCCNC(=O)c3ccc(NC(=O)C4=CSCCO4)cc3)CC2C)c1 (stereo unspecified),1,1,96,10,-2
CCC1CCCCN1S(=O)(=O)c1ccc(C(=O)Nc2nnc(-c3ccccc3Cl)o2)cc1 (stereo unspecified),-9,110*,95,-2,11
Cc1nc(N)sc1-c1csc(N(C)c2ccc(O)cc2)n1,-13,64*,114,2,26
COc1cccc(CNc2cccc3cccnc23)c1O,-37,-2,97,-4,-19
CCCc1cc(=O)[nH]c(SCC(=O)NC(=O)NC2CCCC2)n1,·,·,86,·,·
CN1C(=O)/C(=C/c2cn(CC(=O)N3CCCCC3)c3ccccc23)NC1=S,·,·,96,·,112*
SMILES,PolyA inhibitor,SKKanGAS inh,CR mimetic SO,Platelet DG rel,Calb FLC
N#Cc1cccc(S(=O)(=O)NCc2nnc3ccccn23)c1,·,·,101,·,·
COc1ccccc1CNC(=O)[C@H](C)NC(=O)C1CCN(C(=O)[C@@H](N)CCSC)CC1,-20,2,102,1,2
COc1cc(/C=N/NC(=O)NC23CC4CC(CC(C4)C2)C3)ccc1O,-21,0,115,-3,-4
O=C(NC(=S)N1CCN(c2ccc(F)cc2)CC1)C12CC3CC(CC(C3)C1)C2,8,51*,103,0,1
COC(=O)Nc1ccc(N2CCOCC2)c(S(=O)(=O)N2CCOCC2)c1,-14,1,102,0,-6
COC(=O)c1c(NC(=O)COc2ccc(Cl)cc2)sc2c1CC(C)(C)NC2(C)C,1,68*,101,4,32
Cc1ccc(-c2n[nH]c3c2CCC3)cc1,-20,55*,99,-1,-6
CCCCNc1c(-c2ccc(-c3ccc(C(C)=O)cc3)c(OC)c2)nc2cnccn12,0,64*,102,3,-3
CC(NS(=O)(=O)OCC(Cl)(Cl)Cl)c1ccc(C(C)(C)C)cc1 (stereo unspecified),7,93*,106,2,-13
COc1ccc2cc(CN(Cc3ccco3)Cc3nnnn3C3CCCCC3)c(=O)[nH]c2c1,14,6,99,3,-17
CCOc1ccc2nc(N3C(=O)C(O)=C(C(=O)c4ccco4)C3c3ccco3)sc2c1 (stereo unspecified),·,·,81,·,·
O=C(Cn1c(=O)cnc2ccccc21)N1CCN(S(=O)(=O)c2ccccc2Br)CC1,9,-1,103,-18,-1
O=C(Cc1cccs1)Nc1cccc(-c2nc3cc4ccccc4cc3[nH]2)c1,-41,72*,93,35,23
CCCCC(CC)CN1C(=O)/C(=C/c2ccncc2)SC1=S (stereo unspecified),2,87*,113,3,-7
COc1ccc(Cl)cc1C(=O)NNC(=S)NC(=O)c1ccc(F)c(F)c1,12,99*,106,·,-22
CSc1nc(O)cc(=O)n1-c1ccc(F)cc1,-9,9,92,-3,-4
CC(=O)NC(c1ccc(C(C)C)cc1)c1ccc2cccnc2c1O (stereo unspecified),6,11,88,16,0
COc1cc(OC)cc(C(=O)Nc2nc(CC(=O)NCc3ccccc3OC)cs2)c1,6,62*,107,25,-4
O=C1/C(=C/c2cccnc2)SC(=NCc2ccccc2)N1Cc1ccccc1,4,54*,111,4,-8
CCCN1CCN(C(=O)CCc2nnc3ccc(N4CCN(c5cccc(OC)c5)CC4)nn23)CC1,11,-2,101,-2,6
Cc1nn(-c2nc3ccccc3[nH]2)c(N)c1-c1ccc(Cl)cc1,-60,68*,93,1,32
Cc1ccc2nc(NC(=S)NC(=O)c3cccs3)sc2c1,-19,11,102,3,-5
Cc1ccc(CN2CC(C(=O)N3CCN(S(=O)(=O)c4c(F)cccc4F)CC3)CC2=O)cc1 (stereo unspecified),-5,-9,93,-5,-6
COCCC1CCCCN1C(=O)c1cc(COc2ccc(-n3cncn3)cc2)on1 (stereo unspecified),-5,-3,112,9,3
O=C(Nc1ccc(OCC(F)(F)C(F)F)c(C(F)(F)F)c1)c1ccccc1O,-22,81*,106,-2,7
